# Measured values reported in PMC7862700, “An all-to-all approach to the identification of sequence-specific readers for epigenetic DNA modifications on cytosine”.
# Tests used:
# Test in all cases: DAPPL (digital affinity profiling via proximity ligation, sequencing); 10 mM Tris-HCl pH 7.5, 50 mM NaCl, 1 mM DTT, 4% glycerol, room temperature, 30 min; GST-TFs on glutathione beads, 16-mer random dsDNA library, 0.1% formaldehyde crosslink after washing; high values mean tight binding
# FLI1 = biological target: T1, FLI1 (Homo sapiens, UniProt Q01543 1-452); conditions: protein: recombinant; tags: N-terminal GST; dsDNA, one strand shown
# T1 sequence: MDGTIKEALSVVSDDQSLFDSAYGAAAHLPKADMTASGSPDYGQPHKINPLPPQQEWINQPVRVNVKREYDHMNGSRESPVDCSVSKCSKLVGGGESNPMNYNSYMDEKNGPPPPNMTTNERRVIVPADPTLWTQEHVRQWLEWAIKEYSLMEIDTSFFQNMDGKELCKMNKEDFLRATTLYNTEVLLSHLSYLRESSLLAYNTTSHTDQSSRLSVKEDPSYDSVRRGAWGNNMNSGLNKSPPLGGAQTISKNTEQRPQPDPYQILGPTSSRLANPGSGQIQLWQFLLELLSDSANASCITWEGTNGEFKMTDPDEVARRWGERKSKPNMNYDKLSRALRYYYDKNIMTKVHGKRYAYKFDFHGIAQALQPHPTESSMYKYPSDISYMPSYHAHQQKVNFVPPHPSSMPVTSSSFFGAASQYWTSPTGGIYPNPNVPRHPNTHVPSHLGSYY
# Method in brief: (§1)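 Beads coated with glutathione captured GST-fused human transcription factors that had been expressed in yeast, and the factors were then given DNA barcodes and pooled with a tag-only sample. The pools were incubated with 200 nmole of a random double-stranded 16-mer DNA library in Tris/NaCl/DTT/glycerol buffer for 30 min at room temperature, washed, crosslinked with 0.1% formaldehyde and proximity-ligated with BsaI/T4 ligase at 37 °C for 1 h. PCR amplification and Illumina NextSeq500 sequencing came last. Binding signal is each hexamer's read frequency for a factor divided by its frequency for the tag-only sample.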
# ELK1 = biological target: T2, ELK1 (Homo sapiens, UniProt P19419 1-428); conditions: protein: recombinant; tags: N-terminal GST; dsDNA, one strand shown
# T2 sequence: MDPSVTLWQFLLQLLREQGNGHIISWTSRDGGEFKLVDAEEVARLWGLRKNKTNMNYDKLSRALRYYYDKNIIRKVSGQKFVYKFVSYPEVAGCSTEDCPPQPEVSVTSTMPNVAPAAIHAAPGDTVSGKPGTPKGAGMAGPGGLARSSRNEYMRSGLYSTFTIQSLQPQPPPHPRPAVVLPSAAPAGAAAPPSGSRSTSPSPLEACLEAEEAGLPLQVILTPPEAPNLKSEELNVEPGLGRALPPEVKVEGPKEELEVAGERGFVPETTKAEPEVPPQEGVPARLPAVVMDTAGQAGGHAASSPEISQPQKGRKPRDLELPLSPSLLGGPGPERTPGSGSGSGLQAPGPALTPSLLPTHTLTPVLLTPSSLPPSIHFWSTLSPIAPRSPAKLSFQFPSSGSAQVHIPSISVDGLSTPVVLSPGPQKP
# Method in brief: as §1
# GABPA = biological target: T3, GABPA (Homo sapiens, UniProt Q06546 1-454); conditions: protein: recombinant; tags: N-terminal GST; dsDNA, one strand shown
# T3 sequence: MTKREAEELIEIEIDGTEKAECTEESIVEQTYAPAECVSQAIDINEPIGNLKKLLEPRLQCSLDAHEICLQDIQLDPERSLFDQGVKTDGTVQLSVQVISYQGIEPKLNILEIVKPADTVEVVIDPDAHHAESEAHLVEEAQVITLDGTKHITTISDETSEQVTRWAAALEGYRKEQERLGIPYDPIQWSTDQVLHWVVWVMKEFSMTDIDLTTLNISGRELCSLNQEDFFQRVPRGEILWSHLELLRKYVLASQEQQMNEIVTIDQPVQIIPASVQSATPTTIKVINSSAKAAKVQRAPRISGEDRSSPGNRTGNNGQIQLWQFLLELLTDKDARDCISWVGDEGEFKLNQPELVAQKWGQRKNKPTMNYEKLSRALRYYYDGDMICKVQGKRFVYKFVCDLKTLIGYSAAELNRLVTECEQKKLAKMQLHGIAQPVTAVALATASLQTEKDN
# Method in brief: as §1
# ERG = biological target: T4, ERG (Homo sapiens, UniProt P11308 1-479); conditions: protein: recombinant; tags: N-terminal GST; dsDNA, one strand shown
# T4 sequence: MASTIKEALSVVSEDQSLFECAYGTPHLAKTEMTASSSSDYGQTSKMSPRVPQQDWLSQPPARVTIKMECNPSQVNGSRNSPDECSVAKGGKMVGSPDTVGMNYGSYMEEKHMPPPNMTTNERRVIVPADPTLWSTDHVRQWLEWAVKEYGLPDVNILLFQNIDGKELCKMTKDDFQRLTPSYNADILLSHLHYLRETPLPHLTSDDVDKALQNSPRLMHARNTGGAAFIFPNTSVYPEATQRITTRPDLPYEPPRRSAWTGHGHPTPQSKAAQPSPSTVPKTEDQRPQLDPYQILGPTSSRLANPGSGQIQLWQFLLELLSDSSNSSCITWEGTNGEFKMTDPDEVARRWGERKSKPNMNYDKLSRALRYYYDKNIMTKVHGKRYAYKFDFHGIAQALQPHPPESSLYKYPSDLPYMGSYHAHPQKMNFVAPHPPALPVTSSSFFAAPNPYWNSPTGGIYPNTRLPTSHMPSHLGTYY
# Method in brief: as §1
# ELF1 = ELF1 (Homo sapiens, UniProt P32519 1-619); conditions: protein: recombinant; tags: N-terminal GST; dsDNA, one strand shown
# Sequence of ELF1 (P32519 whole entry): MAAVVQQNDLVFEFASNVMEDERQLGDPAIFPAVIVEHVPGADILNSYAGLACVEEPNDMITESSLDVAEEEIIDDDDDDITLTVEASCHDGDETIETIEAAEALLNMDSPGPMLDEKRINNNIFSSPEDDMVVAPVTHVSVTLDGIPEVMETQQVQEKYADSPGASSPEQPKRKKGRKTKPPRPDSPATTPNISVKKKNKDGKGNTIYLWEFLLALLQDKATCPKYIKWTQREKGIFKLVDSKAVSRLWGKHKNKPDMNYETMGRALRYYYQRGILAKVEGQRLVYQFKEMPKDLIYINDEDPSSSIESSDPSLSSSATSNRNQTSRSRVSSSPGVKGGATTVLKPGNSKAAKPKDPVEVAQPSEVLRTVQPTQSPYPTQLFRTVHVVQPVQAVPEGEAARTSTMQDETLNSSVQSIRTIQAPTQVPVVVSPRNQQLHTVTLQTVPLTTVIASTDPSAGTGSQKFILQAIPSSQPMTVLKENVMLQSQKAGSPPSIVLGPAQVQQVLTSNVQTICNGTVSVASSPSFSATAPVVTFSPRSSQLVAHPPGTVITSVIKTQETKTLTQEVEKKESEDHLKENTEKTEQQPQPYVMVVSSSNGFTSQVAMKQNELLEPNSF
# Method in brief: as §1
# EHF = biological target: T5, EHF (Homo sapiens, UniProt Q9NZC4 1-300); conditions: protein: recombinant; tags: N-terminal GST; dsDNA, one strand shown
# T5 sequence: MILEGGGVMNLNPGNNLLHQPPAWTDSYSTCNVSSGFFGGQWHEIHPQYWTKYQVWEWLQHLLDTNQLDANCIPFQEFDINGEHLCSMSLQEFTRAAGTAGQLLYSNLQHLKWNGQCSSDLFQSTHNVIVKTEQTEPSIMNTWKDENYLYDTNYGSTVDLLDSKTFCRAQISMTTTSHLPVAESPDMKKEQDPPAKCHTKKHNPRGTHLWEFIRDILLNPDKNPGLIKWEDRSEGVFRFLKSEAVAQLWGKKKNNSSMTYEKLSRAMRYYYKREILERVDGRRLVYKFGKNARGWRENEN
# Method in brief: as §1
# SPI1 = SPI1 (Homo sapiens, UniProt P17947 1-270); conditions: protein: recombinant; tags: N-terminal GST; dsDNA, one strand shown
# Method in brief: as §1
# SPIB = SPIB (Homo sapiens, UniProt Q01892 1-262); conditions: protein: recombinant; tags: N-terminal GST; dsDNA, one strand shown
# Sequence of SPIB (Q01892 whole entry): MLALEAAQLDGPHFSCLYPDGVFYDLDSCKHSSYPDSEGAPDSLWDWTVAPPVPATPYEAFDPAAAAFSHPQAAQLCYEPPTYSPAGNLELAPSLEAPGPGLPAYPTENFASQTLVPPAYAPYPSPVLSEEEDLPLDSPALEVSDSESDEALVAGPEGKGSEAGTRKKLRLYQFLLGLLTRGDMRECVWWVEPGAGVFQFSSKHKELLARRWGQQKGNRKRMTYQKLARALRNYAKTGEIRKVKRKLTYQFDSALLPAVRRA
# Method in brief: as §1
# ELK3 = biological target: T6, ELK3 (Homo sapiens, UniProt P41970 1-407); conditions: protein: recombinant; tags: N-terminal GST; dsDNA, one strand shown
# T6 sequence: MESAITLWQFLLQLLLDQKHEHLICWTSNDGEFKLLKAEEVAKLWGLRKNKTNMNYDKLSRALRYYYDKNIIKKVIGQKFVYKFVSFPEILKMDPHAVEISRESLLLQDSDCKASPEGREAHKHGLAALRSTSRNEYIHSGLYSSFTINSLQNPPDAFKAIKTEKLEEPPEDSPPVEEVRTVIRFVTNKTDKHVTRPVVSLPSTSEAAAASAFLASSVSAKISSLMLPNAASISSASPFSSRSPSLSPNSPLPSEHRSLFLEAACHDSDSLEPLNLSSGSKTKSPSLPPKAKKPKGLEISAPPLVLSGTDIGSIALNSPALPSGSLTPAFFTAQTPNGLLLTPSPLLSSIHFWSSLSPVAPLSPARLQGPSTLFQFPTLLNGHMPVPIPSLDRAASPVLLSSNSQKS
# Method in brief: as §1
# FEV = biological target: T7, FEV (Homo sapiens, UniProt Q99581 1-238); conditions: protein: recombinant; tags: N-terminal GST; dsDNA, one strand shown
# T7 sequence: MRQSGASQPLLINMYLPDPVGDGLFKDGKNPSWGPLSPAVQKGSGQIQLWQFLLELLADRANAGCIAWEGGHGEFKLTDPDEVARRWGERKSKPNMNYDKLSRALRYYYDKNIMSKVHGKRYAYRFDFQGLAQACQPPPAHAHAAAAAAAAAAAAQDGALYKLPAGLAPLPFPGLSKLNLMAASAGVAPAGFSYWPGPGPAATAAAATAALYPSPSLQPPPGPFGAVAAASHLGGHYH
# Method in brief: as §1
# ETV5 = ETV5 (Homo sapiens, UniProt P41161 1-510); conditions: protein: recombinant; tags: N-terminal GST; dsDNA, one strand shown
# Sequence of ETV5 (P41161 whole entry): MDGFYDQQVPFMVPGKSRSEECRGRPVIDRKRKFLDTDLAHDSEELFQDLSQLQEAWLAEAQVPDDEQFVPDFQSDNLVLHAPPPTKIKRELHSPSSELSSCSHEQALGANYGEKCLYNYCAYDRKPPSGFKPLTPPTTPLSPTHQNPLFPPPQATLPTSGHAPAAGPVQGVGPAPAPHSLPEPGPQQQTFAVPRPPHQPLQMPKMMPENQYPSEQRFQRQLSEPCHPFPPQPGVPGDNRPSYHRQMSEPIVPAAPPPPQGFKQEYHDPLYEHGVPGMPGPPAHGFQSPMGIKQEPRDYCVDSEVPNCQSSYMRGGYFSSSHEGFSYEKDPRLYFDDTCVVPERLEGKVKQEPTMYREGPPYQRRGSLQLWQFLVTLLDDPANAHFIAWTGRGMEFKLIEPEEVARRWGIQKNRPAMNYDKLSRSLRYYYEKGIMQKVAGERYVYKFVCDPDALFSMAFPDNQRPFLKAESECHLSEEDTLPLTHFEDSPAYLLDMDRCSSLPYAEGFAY
# Method in brief: as §1
# HSF1 = HSF1 (Homo sapiens, UniProt Q00613 1-529); conditions: protein: recombinant; tags: N-terminal GST; chain copies: 3; dsDNA, one strand shown
# Sequence of HSF1 (Q00613 whole entry): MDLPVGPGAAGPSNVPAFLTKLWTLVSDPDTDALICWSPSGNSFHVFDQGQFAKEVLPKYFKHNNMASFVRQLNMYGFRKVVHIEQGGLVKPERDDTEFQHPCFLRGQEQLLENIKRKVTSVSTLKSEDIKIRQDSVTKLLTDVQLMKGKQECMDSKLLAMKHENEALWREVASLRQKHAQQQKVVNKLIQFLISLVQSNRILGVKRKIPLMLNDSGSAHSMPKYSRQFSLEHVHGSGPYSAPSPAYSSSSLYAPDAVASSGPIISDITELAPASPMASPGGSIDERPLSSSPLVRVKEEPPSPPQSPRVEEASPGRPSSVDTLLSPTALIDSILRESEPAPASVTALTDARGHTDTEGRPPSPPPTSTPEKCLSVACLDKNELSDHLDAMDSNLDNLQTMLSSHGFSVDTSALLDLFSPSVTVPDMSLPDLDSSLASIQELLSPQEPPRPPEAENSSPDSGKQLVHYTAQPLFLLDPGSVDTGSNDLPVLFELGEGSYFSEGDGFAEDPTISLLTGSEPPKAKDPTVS
# Method in brief: as §1
# SPIC = biological target: T8, SPIC (Homo sapiens, UniProt Q8N5J4 1-248); conditions: protein: recombinant; tags: N-terminal GST; dsDNA, one strand shown
# T8 sequence: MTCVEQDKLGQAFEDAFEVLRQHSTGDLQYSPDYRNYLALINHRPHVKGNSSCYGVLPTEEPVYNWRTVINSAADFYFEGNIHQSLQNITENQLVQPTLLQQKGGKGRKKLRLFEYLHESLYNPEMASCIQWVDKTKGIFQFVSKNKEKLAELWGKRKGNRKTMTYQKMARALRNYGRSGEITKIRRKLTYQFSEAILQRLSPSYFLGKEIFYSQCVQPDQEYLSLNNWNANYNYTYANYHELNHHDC
# Method in brief: as §1
# ELF4 = ELF4 (Homo sapiens, UniProt Q99607 1-663); conditions: protein: recombinant; tags: N-terminal GST; dsDNA, one strand shown
# Sequence of ELF4 (Q99607 whole entry): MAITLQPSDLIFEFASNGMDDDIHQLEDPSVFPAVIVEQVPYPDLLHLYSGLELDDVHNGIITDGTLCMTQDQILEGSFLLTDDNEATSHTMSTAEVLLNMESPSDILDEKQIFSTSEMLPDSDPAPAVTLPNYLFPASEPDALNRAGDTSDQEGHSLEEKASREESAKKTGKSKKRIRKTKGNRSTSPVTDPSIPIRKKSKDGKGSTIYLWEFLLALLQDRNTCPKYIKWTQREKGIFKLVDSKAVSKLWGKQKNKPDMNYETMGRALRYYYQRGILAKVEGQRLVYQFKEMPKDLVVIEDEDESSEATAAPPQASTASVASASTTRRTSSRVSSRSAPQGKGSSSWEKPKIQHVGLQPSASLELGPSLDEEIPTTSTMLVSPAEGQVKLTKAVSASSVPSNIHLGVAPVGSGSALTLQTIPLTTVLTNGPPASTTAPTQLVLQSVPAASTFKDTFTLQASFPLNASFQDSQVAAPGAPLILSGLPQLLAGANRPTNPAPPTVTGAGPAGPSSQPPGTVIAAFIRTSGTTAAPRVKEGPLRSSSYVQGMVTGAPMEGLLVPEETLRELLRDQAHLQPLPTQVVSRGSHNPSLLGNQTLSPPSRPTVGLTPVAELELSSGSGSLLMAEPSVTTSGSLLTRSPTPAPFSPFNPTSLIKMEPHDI
# Method in brief: as §1
# ELK4 = biological target: T9, ELK4 (Homo sapiens, UniProt P28324-2 1-405); conditions: protein: recombinant; tags: N-terminal GST; dsDNA, one strand shown
# T9 sequence: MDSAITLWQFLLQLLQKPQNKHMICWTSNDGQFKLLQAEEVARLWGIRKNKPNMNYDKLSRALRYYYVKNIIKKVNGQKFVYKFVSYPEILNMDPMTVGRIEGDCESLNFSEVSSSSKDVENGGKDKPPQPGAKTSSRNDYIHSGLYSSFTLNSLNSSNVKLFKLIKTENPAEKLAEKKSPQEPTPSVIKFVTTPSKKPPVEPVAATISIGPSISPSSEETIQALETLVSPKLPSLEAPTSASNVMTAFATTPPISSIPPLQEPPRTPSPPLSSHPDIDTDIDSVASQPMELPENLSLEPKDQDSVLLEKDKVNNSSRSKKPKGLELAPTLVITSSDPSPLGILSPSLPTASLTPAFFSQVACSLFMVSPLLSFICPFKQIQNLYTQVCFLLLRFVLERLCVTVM
# Method in brief: as §1
# ETV2 = biological target: T10, ETV2 (Homo sapiens, UniProt O00321 1-342); conditions: protein: recombinant; tags: N-terminal GST; dsDNA, one strand shown
# T10 sequence: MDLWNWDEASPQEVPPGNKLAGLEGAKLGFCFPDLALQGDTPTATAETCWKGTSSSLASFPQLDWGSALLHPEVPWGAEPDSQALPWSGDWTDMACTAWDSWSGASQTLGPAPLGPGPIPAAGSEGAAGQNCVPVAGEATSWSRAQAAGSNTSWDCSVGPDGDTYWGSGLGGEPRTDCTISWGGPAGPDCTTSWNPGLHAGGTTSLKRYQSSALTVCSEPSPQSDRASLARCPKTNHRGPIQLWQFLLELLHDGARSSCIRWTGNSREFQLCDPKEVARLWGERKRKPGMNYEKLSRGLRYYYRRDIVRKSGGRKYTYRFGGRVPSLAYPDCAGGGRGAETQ
# Method in brief: as §1
# ELF3 = biological target: T11, ELF3 (Homo sapiens, UniProt P78545 1-371); conditions: protein: recombinant; tags: N-terminal GST; dsDNA, one strand shown
# T11 sequence: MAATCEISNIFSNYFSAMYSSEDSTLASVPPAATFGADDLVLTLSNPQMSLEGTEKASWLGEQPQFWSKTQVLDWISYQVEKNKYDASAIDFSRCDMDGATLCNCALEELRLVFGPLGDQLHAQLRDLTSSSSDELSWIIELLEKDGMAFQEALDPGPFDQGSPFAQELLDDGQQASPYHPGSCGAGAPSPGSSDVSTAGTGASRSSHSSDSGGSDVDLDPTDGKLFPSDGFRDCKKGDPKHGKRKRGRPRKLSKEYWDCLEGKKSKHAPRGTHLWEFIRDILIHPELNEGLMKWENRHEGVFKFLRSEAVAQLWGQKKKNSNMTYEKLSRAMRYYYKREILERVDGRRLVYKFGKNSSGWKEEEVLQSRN
# Method in brief: as §1
# CRX = CRX (Homo sapiens, UniProt O43186 1-299); conditions: protein: recombinant; tags: N-terminal GST; dsDNA, one strand shown
# Sequence of CRX (O43186 whole entry): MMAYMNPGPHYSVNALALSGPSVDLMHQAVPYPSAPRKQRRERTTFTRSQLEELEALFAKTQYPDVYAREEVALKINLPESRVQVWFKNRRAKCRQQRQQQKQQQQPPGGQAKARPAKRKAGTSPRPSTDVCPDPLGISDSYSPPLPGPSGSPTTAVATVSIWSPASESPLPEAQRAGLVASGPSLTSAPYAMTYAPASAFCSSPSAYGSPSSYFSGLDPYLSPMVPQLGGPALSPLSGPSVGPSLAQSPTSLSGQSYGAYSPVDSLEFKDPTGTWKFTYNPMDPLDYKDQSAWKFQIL
# Method in brief: as §1
# ETV1 = ETV1 (Homo sapiens, UniProt P50549 1-477); conditions: protein: recombinant; tags: N-terminal GST; dsDNA, one strand shown
# Sequence of ETV1 (P50549 whole entry): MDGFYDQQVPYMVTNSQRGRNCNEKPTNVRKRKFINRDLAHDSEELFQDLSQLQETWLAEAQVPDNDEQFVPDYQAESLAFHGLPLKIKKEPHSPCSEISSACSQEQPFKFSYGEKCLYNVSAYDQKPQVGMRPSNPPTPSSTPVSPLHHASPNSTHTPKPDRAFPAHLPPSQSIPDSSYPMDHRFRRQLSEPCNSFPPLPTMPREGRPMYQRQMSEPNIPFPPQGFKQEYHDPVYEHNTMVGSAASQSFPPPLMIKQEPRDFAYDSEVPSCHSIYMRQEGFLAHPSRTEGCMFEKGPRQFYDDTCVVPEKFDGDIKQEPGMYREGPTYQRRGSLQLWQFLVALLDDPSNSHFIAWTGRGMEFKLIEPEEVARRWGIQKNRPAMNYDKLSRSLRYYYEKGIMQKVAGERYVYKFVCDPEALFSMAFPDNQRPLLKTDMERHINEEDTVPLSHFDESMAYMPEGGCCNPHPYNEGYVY
# Method in brief: as §1
sequence,measurement,setting,value
CCTTGC,binding signal,FLI1,"1.31 fold enrichment (6-mer frequency, TF over GST control)"
same,binding signal,ELK1,"1.28 fold enrichment (6-mer frequency, TF over GST control)"
same,binding signal,GABPA,"1.33 fold enrichment (6-mer frequency, TF over GST control)"
same,binding signal,ERG,"1.2 fold enrichment (6-mer frequency, TF over GST control)"
same,binding signal,ELF1,"1.45 fold enrichment (6-mer frequency, TF over GST control)"
same,binding signal,EHF,"1.28 fold enrichment (6-mer frequency, TF over GST control)"
same,binding signal,SPI1,"1.27 fold enrichment (6-mer frequency, TF over GST control)"
same,binding signal,SPIB,"1.24 fold enrichment (6-mer frequency, TF over GST control)"
same,binding signal,ELK3,"1.16 fold enrichment (6-mer frequency, TF over GST control)"
same,binding signal,FEV,"1.27 fold enrichment (6-mer frequency, TF over GST control)"
same,binding signal,ETV5,"1.17 fold enrichment (6-mer frequency, TF over GST control)"
same,binding signal,HSF1,"1.04 fold enrichment (6-mer frequency, TF over GST control)"
same,binding signal,SPIC,"1.45 fold enrichment (6-mer frequency, TF over GST control)"
same,binding signal,ELF4,"1.27 fold enrichment (6-mer frequency, TF over GST control)"
same,binding signal,ELK4,"1.2 fold enrichment (6-mer frequency, TF over GST control)"
same,binding signal,ETV2,"1.44 fold enrichment (6-mer frequency, TF over GST control)"
same,binding signal,ELF3,"1.49 fold enrichment (6-mer frequency, TF over GST control)"
same,binding signal,CRX,"1.02 fold enrichment (6-mer frequency, TF over GST control)"
same,binding signal,ETV1,"1.33 fold enrichment (6-mer frequency, TF over GST control)"
